The list is not random: actives were taken first. Their share in the collection is about 2.1%.
CF NFkB inh – inhibitors of PAF-induced NF-kB signaling, primary screen, cell-based, GFP fluorescence, uHTS; AID 588850, 2011; KKLEB NF-kB-GFP reporter, GFP fluorescence overnight; inhibition, % at 5 µM; hit rate 0.86% among 360,000;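 active = at least 50% inhibition at 5 µM, scaled per plate between neutral and stimulator controls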;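 note: PAF is a Pseudomonas aeruginosa culture filtrate used as stimulus; plate controls were PAF-stimulated DMSO wells for no effect and unstimulated DMSO wells for full effect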
PAX8 inh HTS – inhibitors of PAX8-driven TPO luciferase reporter, primary screen, RMG-I cells, single concentration; hit rate 1.2% among 360,000; SteadyGlo, 24 h; inhibition, % at 12.6 µM;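 active = mean replicate inhibition at least 60% with every replicate also reaching 60%; inconclusive = only one of the two criteria is met; inactive = mean below 60% and not all replicates reaching 60%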;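 note: luciferase light reporting Pax8 driven TPO promoter activity; plate controls were median of neutral control wells for no effect and mitoxantrone controls for full effect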
KKLEB cytotox – cytotoxicity in KKLEB CF airway cells, primary screen, cytotoxicity control for CF NF-kB inhibitor project, cell-based, uHTS, fluorescence assay plates | KKLEB CF airway cells viability, ATPlite luminescence, overnight; hits give low values; cells stimulated with P. aeruginosa culture filtrate | activity change (cytotoxicity), % at 5 µM | hit rate 0.36% among 360,000 | AID 602141, 2011;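 active = corrected activity change at or below -50% at 5 µM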
EWS-Fli block – EWS/Fli-driven NR0B1 reporter inhibitors, primary screen, A673 cells, NR0B1 luciferase, luminescence, MLPCN library. AID 651661, 2012. inhibition, % at 12.6 µM. hit rate 0.67% among 350,000. viability-normalised;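 active = mean inhibition of at least 50% after viability correction, with every replicate also passing that limit; inconclusive = mean reaches 50% but only one of two replicates passes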;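 note: firefly luciferase signal divided by Alamar Blue viability fluorescence both relative to DMSO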
HIF-2a block – HIF-2a reporter inhibitors, primary screen, luminescence, 786-0 RCC cells; AID 624352, 2012; inhibition, % at 18.8 µM; 786-0 RCC cells HIF-2a reporter, luciferase luminescence, overnight; hit rate 0.72% among 360,000;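 active = inhibition of the luminescence signal of 40% or more relative to plate controls, in a single-dose primary screen at 18.75 µM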
Mdm2 MdmX conf – retested Mdm2-MdmX interaction blockers, confirmation, cell-based, luminescence, single concentration, set 2; shares compounds with HIF-2a block; SaOS-2 split-luciferase Mdm2/MdmX complementation; inhibition, % at 8 µM; hit rate 99% among 740; AID 504601, 2011;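 active = mean inhibition of the luminescence signal across two replicates at or above 26 percent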
HIF-2a conf – HIF-2a reporter inhibitor retest, confirmation, luminescence, 786-0 RCC cells | shares compounds with HIF-2a block | HIF-2a luciferase reporter luminescence, overnight | inhibition, % at 18.8 µM | hit rate 56% among 1,800 | AID 651580, 2012;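 active = mean inhibition across four replicates of at least 40 percent at the single tested concentration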
HIF-1a counter – HIF-1a luciferase reporter signal reduction – MiaPaCa-2 cells, single concentration, counter-screen for HIF-2a inhibitor project, confirmation; hit rate 72% among 1,800; MiaPaCa-2 HIF-1a luciferase reporter, desferoxamine, overnight; inhibition, % at 18.8 µM; shares compounds with HIF-2a block;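 active = mean inhibition of the reporter signal across four replicates at the single tested dose of 50% or more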
Numbers without * were called inactive; ? = inconclusive; . = not tested or not shown.

SMILES | CF NFkB inh | PAX8 inh HTS | KKLEB cytotox | EWS-Fli block | HIF-2a block | HIF-2a conf | HIF-1a counter | others
Cc1nc2cc(-c3cccc(F)c3)nn2c(C)c1CCC(=O)N1CCN(c2ccccn2)CC1 | -12 | -18 | 7 | 41 | 72* | 81* | 59*
C[C@H]1CN([C@@H](C)CO)C(=O)c2cccc(NS(=O)(=O)c3ccccc3)c2O[C@@H]1CN(C)Cc1ccc(C(=O)O)cc1 | . | -3 | . | -4 | . | . | .
Cc1nc2cc(-c3ccccc3)nn2c(C)c1CCC(=O)NC(C)c1ccc2c(c1)OCCO2 (stereo not given) | -12 | -1 | 0 | ? | 66* | 79* | 45
C[C@H](CO)N1C[C@H](C)[C@H](CN(C)C(=O)Cc2ccccc2)OCCCC[C@H](C)Oc2ccc(N(C)C)cc2C1=O | . | 19 | . | -2 | . | . | .
CCOc1cc(/C=C/C(=O)O)ccc1OCCO | -7 | -11 | 0 | -13 | 11 | . | .
O=C(O)c1ccc(N/N=C/c2ccc(C(F)(F)F)cc2)cc1 | 6 | 59 | -2 | ? | 45* | 68* | 33
Cc1ccc(S(=O)(=O)N(C)C[C@@H]2Oc3c(NC(=O)Nc4ccc(C(F)(F)F)cc4)cccc3C(=O)N([C@@H](C)CO)C[C@H]2C)cc1 | . | 7 | . | -15 | . | . | .
CCCC[C@@H](CNC)NC[C@H](NCCCCC1CCCCC1)C(C)C | 23 | 28 | -11 | 17 | -2 | . | .
C=C1CC(COc2cc(=O)oc3ccccc23)(c2ccccc2)OC1=O (stereo not given) | 98* | 25 | -104* | ? | 90* | 57* | 106*
CCOc1cc(/C=N/N=C(N)N)ccc1OCc1ccc(Cl)cc1 | 6 | 31 | -24 | -4 | 97* | -11 | 107*
O=S(=O)(c1ccccc1)N1CCCCN2[C@H](CO)[C@H](c3ccc(-c4cncnc4)cc3)[C@@H]2C1 | . | -3 | . | -8 | . | . | .
O=C1c2ccccc2C(=O)c2c1oc(C(F)(F)F)c2C(=O)c1ccccc1 | 90* | . | -82* | . | 23 | . | . | Mdm2 MdmX conf=94*
CN1C(=O)c2cc(NC(=O)C3CCC3)ccc2OC[C@H]2O[C@@H](CC(=O)NCC3CCCCC3)CC[C@H]21 | . | 0 | . | 0 | . | . | .
O=S(=O)(c1ccc(F)cc1)N1C[C@@H]2[C@H](c3ccccc31)[C@H](CO)N2Cc1ccccc1Cl | . | 2 | . | 9 | . | . | .
O=C(Nc1ccc(N2CCN(C(=O)c3cccs3)CC2)cc1)c1ccc([N+](=O)[O-])o1 | 107* | 98* | -56* | . | 98* | 99* | 104*
CS(=O)(=O)c1ccc(Cl)c(NC(=O)c2cccc(-n3cnnn3)c2)c1 | 1 | -7 | 5 | 12 | 51* | 8 | 23
CCOC(=O)COc1ccc(S(=O)(=O)N2CCN(c3ccccc3F)CC2)cc1 | 6 | . | 5 | . | 47* | 13 | -1
O=C(Nc1ccc(Cc2ccncc2)cc1)c1ccc([N+](=O)[O-])o1 | 45 | ? | -4 | 15 | 53* | 27 | 102*
O=C(Nc1ccc(F)cc1)N1CC(=O)N2[C@H](CO)[C@@H](c3ccc(C#Cc4cccnc4)cc3)[C@@H]2C1 | . | . | . | -1 | . | . | .
CC[N+](CC)(CC)CCOc1cccc(OCC[N+](CC)(CC)CC)c1OCC[N+](CC)(CC)CC | -23 | . | 12 | . | 4 | . | .
O=C(Nc1cccc(F)c1)N1CC(=O)N2[C@H](C1)[C@@H](c1ccc(Br)cc1)[C@@H]2CO | . | 0 | . | 1 | . | . | .
Cc1cccc(Oc2sc(C(=O)c3ccccc3)c(N)c2C#N)c1 | 37 | . | -26 | . | 43* | 20 | 43
CC(C)(C)[S@](=O)N1Cc2cc(C(=O)N3CCOCC3)nc(-c3cccc(Br)c3)c2[C@@H]1CCO | . | -12 | . | -7 | . | . | .
Cc1cccc(S(=O)(=O)N(C)C[C@@H]2OCc3ccccc3-c3ccccc3C(=O)N([C@H](C)CO)C[C@H]2C)c1 | . | . | . | 7 | . | . | .
C[C@H]1CCCCO[C@H](CN(C)Cc2ccccc2)[C@@H](C)CN([C@@H](C)CO)C(=O)c2cc(N(C)C)ccc2O1 | . | -1 | . | 1 | . | . | .
SMILES | CF NFkB inh | PAX8 inh HTS | KKLEB cytotox | EWS-Fli block | HIF-2a block | HIF-2a conf | HIF-1a counter | others
O=C(Nc1cc(Cl)cc(Cl)c1)N[C@H]1CC[C@@H](CCNS(=O)(=O)c2cccc(F)c2)O[C@@H]1CO | . | 14 | . | 5 | . | . | .
C=CCSc1nc2ccccc2n1C(=O)/C=C/c1cc(OC)c(OC)c(OC)c1 | 91* | . | -14 | 67* | 83* | 88* | 106*
CCOC(=O)Cc1csc(NC(=S)NC(=O)c2ccc(Cl)cc2)n1 | -2 | . | -11 | . | 95* | 98* | 97*
O=C(Cc1cccnc1)N1CC(=O)N2[C@H](CO)[C@H](c3ccc(C#CC4CCCC4)cc3)[C@H]2C1 | . | . | . | 9 | . | . | .
COc1ccc(N=C2S/C(=C\c3ccc(OCC(=O)O)cc3)C(=O)N2CCc2c[nH]c3ccccc23)cc1 | -3 | -2 | 8 | 20 | 16 | . | .
CC1CCCCC1NC(=O)/C(C#N)=C/c1ccccc1F (stereo not given) | 26 | 14 | -14 | 14 | 88* | 81* | 106*
C#CC(=O)N(c1cccc(OC)c1)C(C(=O)NC1CCCC1)c1cccs1 (stereo not given) | 94* | . | -97* | 44 | 93* | 99* | 104* | Mdm2 MdmX conf=103*
Cc1cccnc1NC(=O)c1ccc([N+](=O)[O-])o1 | 11 | -2 | -4 | . | 1 | . | .
O=C(NCC[C@@H]1CC[C@@H](NC(=O)C2CC2)[C@@H](CO)O1)c1cnccn1 | . | -8 | . | -7 | . | . | .
O=C1/C(=C/c2ccccc2[N+](=O)[O-])COc2ccccc21 | 86* | 61* | -71* | 28 | 61* | -104 | 103*
CC1Cc2ccccc2N1c1ncnc(N)c1[N+](=O)[O-] (stereo not given) | 85* | -15 | -17 | 7 | 35 | . | . | Mdm2 MdmX conf=102*
Cc1ccccc1S(=O)(=O)N1C[C@H](O)COC[C@@H]2O[C@H](CC(=O)N3CCCCC3)CC[C@H]21 | . | 2 | . | 1 | . | . | .
O=C(Nc1ccc(S(=O)(=O)N2CCOCC2)cc1)c1ccc([N+](=O)[O-])o1 | 78* | -5 | -4 | 25 | 67* | 36 | 78*
CC(C)(C)[C@H](N)C(=O)N[C@H]1CCC2C3CC=C4C[C@@H](O)CC[C@]4(C)C3CC[C@@]21C (stereo not given in full) | -28 | 95* | -68* | 56* | 94* | 7 | 105* | Mdm2 MdmX conf=103*
Oc1ccccc1CNc1ccc(Br)cn1 | -11 | . | -22 | . | -214 | . | . | Mdm2 MdmX conf=32*
Cc1cc(C)c2cc3c(N)c(C(=O)Nc4c(C)[nH]c(=O)[nH]c4=O)sc3nc2c1 | 3 | 15 | -1 | . | 69* | 28 | 66*

Compound activity from PubChem.
